# The whole screen tested about 310,000 compounds, of which about 18,000 (5.8%) were called active. Where a call stands in place of a potency, no number is given. Roughly 22% stayed inconclusive and do not appear here. For the sample, actives were picked, then their nearest neighbours and some compounds at random. Values without a mark were called inactive. Calls come from the whole dose curve; as a rule, active = well fitted inhibition curve with a large enough effect; inconclusive = small, poorly fitted or top-dose-only effect, or another doubt; inactive = no such curve, though single readings can be large or run the other way.
# Test: Primary qHTS for delayed death inhibitors of the malarial parasite plastid, 48 hour incubation
# Conditions: P. falciparum luciferase growth in erythrocytes; series mostly up to 28.7 µM
# Procedure, shortened: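 Here the parasites carry a stable luciferase gene and grow inside erythrocytes in Albumax-based RPMI medium with compound for one erythrocytic cycle. Activity is scored as loss of luminescent signal.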
# Potency is the fitted concentration of half-maximal effect.
SMILES,"activity change, negative = inhibition",Potency
COCCn1c(C)cc(C(=O)CSc2nnc(C3CC3)n2C2CC2)c1C,,inactive
Cc1cccc(-c2c(NC(=O)c3ccco3)oc3ccc(Cl)cc3c2=O)c1,,inactive
CC1CCC(NS(=O)(=O)c2ccc3c(c2)CC(=O)N3)CC1 (stereo not drawn),,inactive
CCCCCCn1c(SCC(=O)c2ccccc2)nc2c1c(=O)[nH]c(=O)n2C,,inactive
C[N+](C)(C)CCNC(=O)c1cc[n+](Cc2ccccc2)c(/C=N/O)c1,,inactive
CC1(C)O[C@@H]2[C@H](O1)[C@@H](COS(=O)(=O)O)O[C@H]2n1ccc(=O)[nH]c1=O,,inactive
CC(C)(C)c1cc(C(=O)NN)n(Cc2ccc(Cl)cc2Cl)n1,,10.4 µM (active)
CCc1ccc(OCC2c3cc(OC)c(OC)cc3CCN2C(C)=O)cc1 (stereo not drawn),,inactive
Cc1ccc(C(=O)N/C(=C\c2ccc(F)cc2)C(=O)NCCN2CCOCC2)cc1,,inactive
CCN1CCN(CCNC(=O)c2ccc3c(c2)NC(=O)/C(=C\c2ccc(OC)c(OC)c2)S3)CC1,,9.28 µM (active)
CC1CCN(C(=O)CCNC(=O)c2ccccc2)CC1,,inactive
COc1ccccc1N(CC(=O)Nc1ccccc1C(=O)N1CCCC1)S(C)(=O)=O,,inactive
Cc1ccn(CCC(=O)N2c3ccccc3CC2C)n1 (stereo not drawn),,inactive
COc1ccc(N2CCN(C(=O)c3cccs3)CC2)cc1,,inactive
CC(=O)C1=C(C)NC(C)=C(C(C)=O)C1c1cn(-c2ccccc2)nc1-c1cccs1,,14.7 µM (active)
O=C(C1CCC(=O)N(C2CC2)C1)N1CCN(c2ccc(Cl)cc2)CC1 (stereo not drawn),,inactive
Oc1cc2c(cc1CN1CCN(c3ccccc3)CC1)OCO2,,inactive
CC(=O)c1cccc(NC(=O)CN2C(=O)c3cccnc3Oc3ccc(Cl)cc32)c1,,13.1 µM (active)
CC[C@]1(O)CC2CN(CCc3c([nH]c4ccccc34)[C@@](C(=O)OC)(c3cc4c(cc3OC)N(C=O)[C@H]3[C@@](O)(C(=O)OC)[C@H](OC(C)=O)[C@]5(CC)C=CCN6CC[C@]43[C@@H]65)C2)C1 (stereo partly drawn),,0.147 µM (active)
CCN(CC)c1ccc(/C=N/Nc2nc(C)cc(C)n2)c(O)c1,,7.38 µM (active)
CCOc1ccc(OCC(=O)Nc2c3c(nn2C(C)(C)C)CS(=O)(=O)C3)cc1,,inactive
CCCNC(=O)c1ccc(N2CCC3(CC2)CC(c2ccc(Cl)cc2)=NO3)c([N+](=O)[O-])c1,,inactive
Cc1ccc(S(=O)(=O)N2CCC(C)CC2)cc1C(=O)NCc1ccccn1,,inactive

SMILES,"activity change, negative = inhibition",Potency
CCCN(CCC)c1nc2c(C)cccn2c(=O)c1/C=C1/SC(=S)N(Cc2ccco2)C1=O,,1.31 µM (active)
COc1cc(Cl)ccc1OCc1cc(C(=O)N(C)CCc2c(C)n[nH]c2C)no1,,inactive
CC[C@]1(O)C[C@@H]2CN(CCc3c([nH]c4ccccc34)[C@@](C(=O)OC)(c3cc4c(cc3OC)N(C)[C@H]3[C@@](O)(C(=O)OC)[C@H](OC(C)=O)[C@]5(CC)C=CCN6CC[C@]43[C@@H]65)C2)C1,,0.208 µM (active)
CS/C(=C\C(=O)c1ccco1)Nc1ccccc1Cl,,8.28 µM (active)
COc1ccc(C(=O)Nc2ccccc2C(=O)NCc2ccco2)cc1,,inactive
O=C(Nc1ccc([N+](=O)[O-])cc1)OCCc1ccccn1,,inactive
CC(c1ccccn1)N(C)C(=O)c1ccc2nc(Cc3cccc(Cl)c3)oc2c1 (stereo not drawn),,inactive
CCN(CC)CCOC(=O)c1ccc(NC(=O)CNC(=O)c2ccccc2)cc1,,inactive
COc1ccc(S(=O)(=O)N(C)CC(=O)NCCCN2CCOCC2)cc1Cl,,inactive
O=C(/C=C/c1ccco1)NC(=S)Nc1ccccc1Br,,inactive
CCOC(=O)N1CCN(C(=O)C(C)NC(=O)c2ccco2)CC1 (stereo not drawn),,inactive
CCn1c(=O)c(=O)[nH]c2c(=O)oc3ccc(S(=O)(=O)Nc4ccc(OC)cc4)cc3c21,,inactive
Cc1ccc(C(=O)CSc2ccccc2C(=O)O)cc1,,inactive
O=C(NCC1CCCO1)c1ccc2ccccc2n1 (stereo not drawn),,inactive
O=C(Nc1cccc(Cl)c1)c1cc(S(=O)(=O)N2CCCCC2)c[nH]1,,inactive
CCc1cccc(NC(=O)COC(=O)C2CCN(c3ccc(C(F)(F)F)cn3)CC2)c1,,inactive
O=C(NC1CCCCC1)c1cc([N+](=O)[O-])ccc1N1CCOCC1,,inactive
Cc1cccn2c(=O)c3cc(C(=O)NCC4CCCO4)c(=N)n(Cc4ccc(F)cc4)c3nc12 (stereo not drawn),,9.28 µM (active)
CCCCCCCCn1c2c(c(=N)c3c1CCC3)CCCC2,,0.262 µM (active)
Cc1ccc(CNC(=O)[C@@H](NC(=O)Cc2ccccc2)C(C)C)cc1,,inactive
COC(=O)c1ccccc1Sc1c(/C=N/OCc2ccc(Cl)cc2)c(C(F)(F)F)nn1C,,1.85 µM (active)
CN1CCN(c2ccc(NC(=O)c3ccccc3)cc2)CC1,-20.4% [at 0.00184 µM],
CC(Oc1ccccc1)C(=O)Nc1oc(-c2ccco2)c(-c2ccco2)c1C#N (stereo not drawn),,inactive

SMILES,"activity change, negative = inhibition",Potency
Cc1ccc(C)c(S(=O)(=O)N2CCN(C(=O)Nc3ccccc3)CC2)c1,,inactive
CCn1c(COc2ccccc2)nnc1SCC(=O)NCc1ccco1,,inactive
CCOC(=O)C1CCN(C(=O)CN2C(=O)c3cccnc3Oc3ccc(C)cc32)CC1,,inactive
CCOc1ccc(C(=O)CCN2CCOCC2)cc1,,inactive
O=C(NNS(=O)(=O)c1ccc(F)cc1)c1ccc([N+](=O)[O-])cc1Cl,,inactive
CCCc1nn(C)c2c(=O)[nH]c(-c3cc(S(N)(=O)=O)ccc3OCC)nc12,,inactive
CCOc1ccc(C(=O)NCC(=O)N2CCN(c3ccc(C(F)(F)F)cn3)CC2)cc1,,inactive
O=C(CN1CCN(Cc2ccccc2)CC1)Nc1ccc(F)c(F)c1,,inactive
O=C(O)COCC(=O)NCc1csc2ccc(Cl)cc12,,inactive
COc1cccc(C(=O)Nc2nnc(S(=O)(=O)N3CCCCC3)s2)c1,,inactive
Cc1ccc2c(c1)C1CN(C)CCC1N2C(=S)Nc1ccc(OC(F)F)cc1 (stereo not drawn),,inactive
CCOC(=O)c1c(NC(=O)CCC(=O)NCc2ccco2)sc2c1CCCC2,,inactive
O=C(O)c1ccccc1C(=O)Nc1nc(-c2ccccc2)cs1,,inactive
CCOc1cc(C2C(C(=O)c3ccco3)=C(O)C(=O)N2Cc2ccccc2)ccc1O (stereo not drawn),,inactive
Cc1noc(C)c1CCC(=O)N1CCCC(CO)(Cc2ccccc2)C1 (stereo not drawn),,inactive
COC(=O)C1C(=O)NCC1c1ccc(OC)cc1 (stereo not drawn),,inactive
CCC(C)C(N=C1NS(=O)(=O)c2ccccc21)C(=O)N1CCC(C)CC1 (stereo not drawn),,inactive
CC1(C)CC(=O)c2ccc(O)cc2O1,,inactive
Cc1cc(C)cc(NS(=O)(=O)Cc2ccccc2)c1,,inactive
CN1C(=O)[C@H]2[C@@H](C3CC3)N3C(=O)CN(Cc4ccccc4)C(=O)[C@@]3(C)[C@H]2C1=O,,inactive
O=C(Nc1ccccn1)C1CCN(S(=O)(=O)c2ccccc2)CC1,,inactive
CCOC(=O)C(C)n1cnc2c(nnn2-c2ccc(F)cc2)c1=O (stereo not drawn),,inactive

# From PubChem BioAssay AID504832 (National Center for Advancing Translational Sciences (NCATS), 2011)
